Test results reported in the supplement of paper PMC3334620.
In all, about 33,000 sequences were measured (“E-score (-0.5 to 0.5)”: median about -0.035, highest 2% from about 0.35 on). The entries come from a sample that favours the highest values as a whole.

Target: T1, Pdr3 (UniProt P33200)
T1 sequence: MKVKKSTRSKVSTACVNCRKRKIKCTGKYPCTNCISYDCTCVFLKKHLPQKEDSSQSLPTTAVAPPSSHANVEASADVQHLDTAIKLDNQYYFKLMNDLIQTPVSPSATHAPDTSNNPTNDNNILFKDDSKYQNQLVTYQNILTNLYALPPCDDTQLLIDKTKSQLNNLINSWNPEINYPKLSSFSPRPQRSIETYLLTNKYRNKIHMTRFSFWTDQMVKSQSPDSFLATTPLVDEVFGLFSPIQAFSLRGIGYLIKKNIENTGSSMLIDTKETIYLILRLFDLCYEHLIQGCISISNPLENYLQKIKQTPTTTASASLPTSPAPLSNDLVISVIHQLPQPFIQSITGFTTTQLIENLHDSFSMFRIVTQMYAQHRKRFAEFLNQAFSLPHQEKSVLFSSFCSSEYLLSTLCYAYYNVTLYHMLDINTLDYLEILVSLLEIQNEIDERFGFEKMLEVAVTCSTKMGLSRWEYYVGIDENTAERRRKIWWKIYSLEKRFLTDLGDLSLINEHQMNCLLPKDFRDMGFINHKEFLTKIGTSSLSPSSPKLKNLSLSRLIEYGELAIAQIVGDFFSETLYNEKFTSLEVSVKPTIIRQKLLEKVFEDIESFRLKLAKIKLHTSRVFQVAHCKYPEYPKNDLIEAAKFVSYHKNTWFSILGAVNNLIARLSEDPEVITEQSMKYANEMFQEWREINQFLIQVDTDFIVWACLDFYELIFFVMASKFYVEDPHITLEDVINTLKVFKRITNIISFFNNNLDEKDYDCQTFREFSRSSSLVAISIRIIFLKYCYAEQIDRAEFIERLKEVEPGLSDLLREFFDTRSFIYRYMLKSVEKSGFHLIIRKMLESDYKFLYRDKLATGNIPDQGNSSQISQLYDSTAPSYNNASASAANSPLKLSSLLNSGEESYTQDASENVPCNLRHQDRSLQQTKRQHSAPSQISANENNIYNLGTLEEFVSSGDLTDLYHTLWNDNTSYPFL
Experiment: PBM E-score (8-mer binding enrichment) (E-score (-0.5 to 0.5)); higher = stronger / more preferred TF binding
Details: protein concentration: 200 nM; construct: GST-full length
Protocol: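 Universal 'all 10-mer' protein binding microarrays (Agilent AMADID 015681) probed with GST-tagged S. cerevisiae TFs (full-length or DBD) made by in vitro transcription/translation (PURExpress), about 100-200 nM. Bound TF was detected with fluorescent anti-GST. Each ungapped 8-mer (which stands for itself and its reverse complement) is scored by the PBM enrichment score (E-score), a modified Wilcoxon-Mann-Whitney statistic from -0.5 to +0.5, computed with the Universal PBM Analysis Suite. Scale: above 0.35 generally sequence-specific binding.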

| Sequence | PBM E-score |
| --- | --- |
| ACCGCGGC | 0.399 |
| CGGGGTTA | 0.304 |
| ATCCCAGA | -0.204 |
| CACCGGGG | 0.0593 |
| AAGGGGAG | -0.118 |
| GTCAAGGA | -0.0724 |
| CGCGGTCA | 0.307 |
| CGGAACAA | 0.476 |
| AATCTTTC | 0.13 |
| ATATCCCC | 0.0317 |
| AACGGTCA | 0.146 |
| TATCCGGA | 0.446 |
| CATGAAAC | 0.0519 |
| CGTCCGGC | 0.321 |
| ACTCCGAT | 0.203 |
| CCCGCCAC | 0.254 |
| ACACAGGG | 0.0204 |
| ATTATCCC | 0.185 |
| ATAGCTAC | -0.0621 |
| CAGCATGG | -0.00655 |
| GACTCGGA | 0.39 |
| AGCTGGAG | -0.163 |
| CGTAGAGA | -0.182 |
| TAGCCGGA | 0.372 |
| AATTTCCC | 0.0432 |

| Sequence | PBM E-score |
| --- | --- |
| GAGGGTTA | -0.131 |
| ACGCTGGG | -0.0598 |
| ACCGGGGC | 0.224 |
| ACCCCGGT | 0.186 |
| ACGGAAAC | 0.452 |
| GTGGCGAA | 0.106 |
| CGAGCGGA | 0.359 |
| CGGAAGTA | 0.393 |
| CAGGACCG | -0.0353 |
| GAGTAGCC | -0.153 |
| GGTTTCGA | 0.134 |
| GAGAAAAA | 0.176 |
| ACATGCGT | -0.265 |
| CGATTCCG | 0.466 |
| GTTCCACA | 0.0178 |
| ACGGATCG | 0.236 |
| ACCGGAGT | 0.234 |
| ACTTCCAC | 0.0382 |
| CCGGACAA | 0.329 |
| AACGCGGC | 0.123 |
| CGGAATGA | 0.435 |
| CTGAGGAC | -0.0292 |
| CAGATCTA | -0.337 |
| CGGGATCA | 0.344 |
| CAGCCGGG | 0.229 |

| Sequence | PBM E-score |
| --- | --- |
| AGCACCAA | -0.0317 |
| ATCATTCC | 0.281 |
| TGACGGAA | 0.445 |
| CCTTTTAG | -0.291 |
| CTCTTCTC | -0.18 |
| CAGGAAGG | -0.317 |
| CTGCGGGC | 0.218 |
| ATGCAGCA | 0.00559 |
| ATCTTCCG | 0.376 |
| ACCGGGAG | 0.144 |
| AAGGAAGG | -0.205 |
| ATGAATAC | -0.0134 |
| AGCGGAAC | 0.457 |
| GACCCGCA | 0.0817 |
| CGCCTCCG | 0.295 |
| CCCTGACA | -0.222 |
| ACATAGAT | -0.085 |
| ATTTCCTC | 0.154 |
| AACGCGGT | 0.1 |
| AGCGCGGG | 0.324 |
| CCGACGGC | 0.237 |
| TTCGGAAA | 0.391 |
| ATTCCAGC | 0.0377 |
| CGGGCCCG | 0.44 |
| CCGGTCCG | 0.414 |

| Sequence | PBM E-score |
| --- | --- |
| CTCGCTGC | 0.00281 |
| GACACGGC | 0.171 |
| GGGAACGA | 0.0381 |
| GGCCCGGA | 0.336 |
| ATCGGAAC | 0.469 |
| GCGTGTCC | 0.201 |
| CATTCCGC | 0.421 |
| CCGCGGGC | 0.484 |
| GATCCCGC | 0.371 |
| AGTTCTAA | 0.00941 |
| CAATCCGA | 0.271 |
| AACTCCGT | 0.271 |
| ATTTCCCG | 0.369 |
| CCGGGGAC | 0.234 |
| GACGGACA | 0.335 |
| ATCATTGA | -0.0198 |
| GGGCCCAA | 0.0863 |
| ATCTGGCA | -0.111 |
| GTCGGCTA | 0.0468 |
| CGCATCAC | -0.0776 |
| ATGCCAGC | -0.22 |
| AACCTCCG | 0.219 |
| GTACTCGA | -0.0779 |
| GCGCGGTA | 0.28 |
| ACTAGAAA | -0.213 |

| Sequence | PBM E-score |
| --- | --- |
| CTTGACTA | -0.119 |
| ACGCGGTA | 0.0327 |
| ATCTTCCA | -0.196 |
| CTTTCCGA | 0.413 |
| CGGGAACG | 0.285 |
| ATACCGGA | 0.303 |
| CGGACGAC | 0.196 |
| AGACTCGG | -0.099 |
| ACGGACCA | 0.359 |
| AGGAATGC | -0.0575 |
| CGGGTCAA | 0.387 |
| CGACGGAC | 0.342 |
| TTCCGAAA | 0.41 |
| AAGCCGGG | 0.262 |
| CCTTTCCA | -0.0113 |
| AGGATGCA | -0.117 |
| AGCGGCGC | 0.137 |
| CAATCCCA | -0.105 |
| ACCAGGCG | -0.0145 |
| AACGGGAT | 0.364 |
| ACGGTTAT | -0.0715 |
| GCGGGCAC | 0.216 |
| AGCTAAAT | -0.165 |
| CGTTTGCA | 0.0843 |
| CCACCATA | 0.0173 |

| Sequence | PBM E-score |
| --- | --- |
| ACGTAGCT | -0.31 |
| AACCGGGG | 0.199 |
| ACGAGGCC | -0.0311 |
| AGCGAAGG | -0.0572 |
| AGCGGGTA | 0.0103 |
| TCACCGGA | 0.329 |
| TAGCCGCA | -0.0883 |
| ATCGGAGG | 0.0523 |
| AGAGGATG | 0.0386 |
| ACGGAAGT | 0.393 |
| CAAGGAAA | 0.00732 |
| CGCGGGTA | 0.363 |
| AAGGATCA | -0.14 |
| CCCCGGTA | 0.122 |
| AACTGCGC | -0.146 |
| TAAGCACA | 0.108 |
| AGGCTACT | -0.167 |
| TATTTACA | -0.097 |
| AGACAGTC | -0.0923 |
| CCGGAAGC | 0.444 |
| ACGGGTCC | 0.186 |
| CCGGCAGC | 0.362 |
| GCACGGCC | 0.21 |
| CAAATGCG | 0.0429 |
| CAATTCCA | 0.0797 |

| Sequence | PBM E-score |
| --- | --- |
| CGTGGACA | 0.108 |
| CCGGGAAA | 0.344 |
| GGGATCCA | 0.222 |
| ACCCATCA | -0.129 |
| ACGGTGAA | -0.0181 |
| AATCCTAG | -0.108 |
| AGGCTTTC | -0.203 |
| CTATTGAC | -0.153 |
| ACGCGCAC | -0.111 |
| AACCAGAG | -0.12 |
| ACCGCGCC | 0.128 |
| ACTCCCCG | 0.306 |
| TATCTTAA | -0.0962 |
| AGCGGACT | -0.0134 |
| GCAACGTA | -0.192 |
| AGATCGTA | -0.304 |
| AGTTCCTA | 0.0135 |
| CATACGGC | 0.143 |
| ATCGCATC | 0.121 |
| CGCGGGGA | 0.393 |
| GAGCGAAA | 0.146 |
| CCCGGGCC | 0.397 |
| AATATTCC | 0.362 |
| ATTCCGGG | 0.458 |
| CCGGACAC | 0.366 |
